Screens (PubChem BioAssay)
Pin1 inh – qHTS Assay to Find Inhibitors of Pin1; Peptidyl-prolyl cis-trans isomerase NIMA-interacting 1 (Homo sapiens), Q13526; Pin1 FP peptide displacement, HiFluor488, 10 min; Potency, µM (top dose mostly 115 µM), inactives show at the top dose activity, negative = inhibition, hits mostly inhibitors; 0.009% of 390,000 active; active = well fitted inhibition curve with a large enough effect in the polarisation, with a control signal flat, not every such curve was filed as active; inconclusive = small, poorly fitted or top-dose-only effect, or effect the other way, or a change in a side signal; inactive = no such curve, though single readings can be large or run the other way; the % refers to the polarisation; note: % is set by controls: 0 for no effect and ±100 for the full control effect
Tb PFK inh – qHTS Assay to Find Inhibitors of T. brucei phosphofructokinase; ATP-dependent 6-phosphofructokinase (Trypanosoma brucei brucei), O15648; 0.17% of 330,000 active; Potency, µM (highest dose often 57.5 µM), without a hit: at the highest dose activity, negative = inhibition, most hits filed as inhibitors; AID 485367, 2010; T. brucei PFK, ADP-Glo luminescence;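 note: 0% = uninhibited 1x PFK enzyme wells and -100% = no-enzyme wells; nearly all actives have a fitted effect of over 60% in size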
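In TEA buffer at pH 8.0 with 5 mM MgCl2, enzyme (1.25 nM) converted F6P (0.5 mM) and ATP (0.1 mM) for 45 min at room temperature. ADP product was read by luciferase luminescence.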
VDR inhibitor – Inhibitors of the vitamin D receptor (VDR): qHTS; VDR-SRC2-3 peptide fluorescence polarization, 2 h; Vitamin D3 receptor (Homo sapiens), P11473; AID 504847, 2011; 0.93% of 400,000 active; Potency, µM, without a hit: max response, negative = inhibition, actives largely listed as inhibitors; note: % is set by controls: 0 for no effect and ±100 for the full control effect
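After 23 nl compound addition and a short centrifugation, plates sat for 2 hours at ambient temperature; polarization of fluorescence then indicated loss of VDR binding to peptide SRC2-3.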
S-ASM inh – Inhibitors of Secretory Acid Sphingomyelinase (S-ASM): qHTS | Sphingomyelin phosphodiesterase (Homo sapiens), P17405 | placental ASM, HMU-PC fluorogenic substrate, 60 min | Potency, µM (highest dose often 57.5 µM), for the others: at the top dose activity change, negative = inhibition, actives largely listed as inhibitors | 0.006% of 340,000 active | AID 504937, 2011
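Human placenta-derived ASM enzyme was preincubated with compound for 10 minutes at room temperature, then given fluorogenic substrate HMU-PC0 (9 uM final) for 60 minutes at 37 °C; a pH 10 stop preceded fluorescence reading at Ex 386/Em 447 nm.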
TDP1 block – qHTS Assay for Inhibitors of Tyrosyl-DNA Phosphodiesterase (TDP1). Tyrosyl-DNA phosphodiesterase 1 (Homo sapiens), Q9NUW8. recombinant TDP1, AlphaScreen DNA substrate cleavage. Potency, µM (series often up to 130 µM), inactives show top-dose activity change, negative = inhibition, usual class: inhibitors. 0.28% of 350,000 active. AID 485290, 2010; note: % is set by controls: 0 for no effect and ±100 for the full control effect; nearly all actives have a fitted effect of over 40% in size
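Enzyme-compound mixtures sat 15 min at room temperature, followed by a 5 min reaction with 15 nM final substrate and 10 min with AlphaScreen beads. Recombinant human Tdp1 was used at 1 nM final.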
PLK1 PBD inh – qHTS for Inhibitors of PLK1-PDB (polo-like kinase 1 - polo-box domain): Primary Screen | Potency, µM, without a hit: max response, negative = inhibition, usual class: inhibitors | Plk1 PBD binding of FITC phosphopeptide, fluorescence polarization | Serine/threonine-protein kinase PLK1 (Homo sapiens), P53350 | 2.8% of 360,000 active; note: series mostly up to about 57 µM; % is set by controls: 0 for no effect and ±100 for the full control effect; nearly all actives have a fitted effect of over 65% in size
Target sequence (P53350 whole entry, looked up, the tested form may be a part): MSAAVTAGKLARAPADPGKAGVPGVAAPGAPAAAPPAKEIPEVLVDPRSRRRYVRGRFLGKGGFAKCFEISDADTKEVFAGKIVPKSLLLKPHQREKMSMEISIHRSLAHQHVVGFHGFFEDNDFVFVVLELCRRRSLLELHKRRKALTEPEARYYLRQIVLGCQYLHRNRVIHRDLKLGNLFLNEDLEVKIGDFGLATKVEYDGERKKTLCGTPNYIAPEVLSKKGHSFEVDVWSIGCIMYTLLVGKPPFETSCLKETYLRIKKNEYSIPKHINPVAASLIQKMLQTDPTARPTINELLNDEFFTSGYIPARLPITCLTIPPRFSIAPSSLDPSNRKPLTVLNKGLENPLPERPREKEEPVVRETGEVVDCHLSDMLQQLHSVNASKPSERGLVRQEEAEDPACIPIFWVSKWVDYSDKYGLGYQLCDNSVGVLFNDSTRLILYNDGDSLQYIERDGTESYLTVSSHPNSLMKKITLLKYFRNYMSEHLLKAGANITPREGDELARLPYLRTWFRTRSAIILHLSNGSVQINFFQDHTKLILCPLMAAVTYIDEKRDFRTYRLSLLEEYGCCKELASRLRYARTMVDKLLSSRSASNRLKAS
Starred values were filed as active, the others as inactive; ? = inconclusive; nt = no result shown; [ ] = dose if it differs, or a comment. A selection: hits, their analogues and other compounds. The true share with any hit is near 3.1%. Unless noted, calls come from the whole dose curve; as a rule, active = well fitted curve in the direction sought with a large enough effect; inconclusive = small, poorly fitted or top-dose-only effect, or another doubt; inactive = no such curve, though single readings can be large; an effect the other way counts as inactive or inconclusive. Potency is the fitted concentration of half-maximal effect.

SMILES	Pin1 inh	Tb PFK inh	VDR inhibitor	S-ASM inh	TDP1 block	PLK1 PBD inh
O=C(O)COc1ccc(Cl)cc1C1CCCCC1	0%	nt	-11%	22%	nt	0%
Cc1ccc(C)c2c1[nH]c1ccccc12	-4%	0%	3%	-16%	2%	-4%
COc1ccc(NC(=O)/C(=C\c2cccs2)NC(=O)c2ccco2)cc1	-9%	-8%	-11%	2%	0%	21µM*
Cc1ccc(NC(=O)c2nc(S(=O)(=O)Cc3ccccc3C)ncc2Cl)cc1C	76%	-1%	?	-14%	0%	27µM*
c1ccc2c(c1)ncn2Cc1nnc2sc(-c3ccncc3)nn12	-4%	-4%	-13%	-2%	4%	12µM*
C/[N+]([O-])=C\CC(=O)c1ccc(-c2ccccc2)cc1	7%	6%	1%	-2%	-1%	21µM*
COc1ccc(/C=C2\CCCc3c2nc2ccccc2c3C(=O)O)cc1OC	nt	5%	nt	nt	0%	nt
Cc1cccc(N(C)S(=O)(=O)c2c(C)[nH]c(C)c2C(=O)N2CCCC2)c1	-5%	-4%	-25%	1%	4%	24µM*
COc1ccc(CN(C)C2CCCCC2)cc1	-1%	-7%	?	-1%	3%	24µM*
CCCCn1cnc2c1c(=O)[nH]c(=O)n2CCCC	-16%	-8%	-8%	9%	3%	12µM*
N#Cc1nc(Nc2cccc([N+](=O)[O-])c2)nc(NC2CCCC2)n1	1%	nt	nt	nt	4%	nt
COc1ccccc1CNC(=O)CC(c1ccc(C)cc1)N1Cc2ccccc2C1=O (stereo unspecified)	-2%	nt	3%	nt	6%	nt
CN(CC(=O)Nc1ccc(N2CCOCC2)cc1)Cc1c(O)ccc2ccccc12	-16%	-7%	28µM*	18%	10%	4.7µM*
Cc1cccc(C2=NOC(=O)/C2=C\c2ccccc2F)c1	8%	-2%	-13%	7%	-2%	-20%
Cn1nnnc1SCC1=C(C(=O)O)N2C(=O)[C@@H](NC(=O)[C@H](O)c3ccccc3)[C@H]2SC1	3.2µM*	3%	-25%	?	16µM*	13µM*
COc1ccc2c(Cl)c(-c3nnc(SCC(=O)c4ccccc4)n3C)sc2c1	1%	-2%	8%	-2%	89µM*	-16%
CC1(C(=O)NS(=O)(=O)Cc2cccc(Cl)c2)CCN1C(=O)CCc1ccccc1 (stereo unspecified)	nt	nt	nt	nt	nt	-3%
C=CCn1c(C)csc1=Nc1ccccc1C	2%	-4%	-6%	-4%	6%	30µM*
COC(=O)c1cc(=O)nc2sc3cc(OC)ccc3n12	-4%	4%	18%	5%	2%	-12%
COc1ccc(N/C=C\C(=O)c2ccc3c(c2)OCO3)cc1	?	4%	-6%	11%	0%	-6%
CC(C)OCCCn1c(=O)c2ccccc2n2c(-c3cc(Cl)ccc3O)nnc12	-7%	nt	13%	nt	9%	nt
Cc1ccc(S(=O)(=O)N2CCC(C(=O)N(C)C3CCS(=O)(=O)C3)CC2)cc1 (stereo unspecified)	-9%	3%	-13%	-1%	3%	6µM*
CCOC(=O)c1sc(N2C(=O)C(O)=C(C(=O)c3ccco3)C2c2cccc([N+](=O)[O-])c2)nc1C (stereo unspecified)	-15%	-1%	71µM*	4%	9%	30µM*
Cc1ccc2oc(C(=O)NCC(c3ccc(Cl)cc3)N3CCOCC3)c(C)c2c1 (stereo unspecified)	4%	nt	16%	nt	4%	nt
C=CC(=O)N1C/C(=C/c2ccc(F)cc2)C(=O)/C(=C\c2ccc(F)cc2)C1	?	nt	10µM*	-13%	nt	?
SMILES	Pin1 inh	Tb PFK inh	VDR inhibitor	S-ASM inh	TDP1 block	PLK1 PBD inh
Cc1ccccc1OCC(O)Cn1c(Br)nc2c1c(=O)[nH]c(=O)n2C (stereo unspecified)	-1%	-1%	-3%	0%	9%	1%
CCCC[C@H](O)c1ccccc1	nt	nt	16%	nt	nt	nt
S=c1[nH]nc(-c2cc(-c3ccccc3)n[nH]2)n1/N=C/c1cccc(Cl)c1	?	-14%	-11%	-15%	35µM*	?
CC(C)c1ccc(NC(=O)C2CCN(c3ncnc4c3nc3n4CCCCC3)CC2)cc1	4%	-1%	-21%	-1%	1%	30µM*
COC(=O)c1cnn(-c2ccc(C(=O)Nc3ccc(C(C)=O)cc3)cc2)c1N	-9%	-10%	-7%	nt	35µM*	nt
Cn1c(SCC(=O)c2ccccc2)nnc1-c1cccc(N)c1	2%	-3%	-6%	-1%	2%	24µM*
O=C(NC(=S)Nc1ccccn1)c1ccco1	3%	-4%	4%	0%	-3%	1%
CCN(CC)CCNC(=O)c1sc2nc(C)cc(C)c2c1-n1cccc1	3%	nt	3%	nt	0%	nt
CC(=O)N=c1nc(-c2ccccc2)n(-c2ccccc2)s1	5%	nt	-21%	nt	nt	nt
CCC(=O)Nc1ccc(Cl)c(NC(=O)c2ccc([N+](=O)[O-])cc2)c1	-5%	3%	?	1%	5%	8.4µM*
COc1ccc(CNc2ncnc3nc[nH]c23)cc1	?	nt	12%	nt	2%	nt
Cc1ccc(-c2nnc3ccc(SC(C)C(=O)O)nn23)cc1 (stereo unspecified)	9%	-6%	-14%	4%	-1%	?
O=C(O)c1ccc(NC(=S)NC(=O)C(c2ccccc2)c2ccccc2)cc1	-3%	?	-1%	-7%	7%	-20%
O=C1O[C@H](CN2CCOCC2)CN1/N=C\c1ccc([N+](=O)[O-])o1	nt	nt	28µM*	nt	11%[21 µM]	nt
CCOc1cc(C(=O)NCC(c2ccc(N(C)C)cc2)N2CCOCC2)cc(OCC)c1OCC (stereo unspecified)	-11%	nt	5%	nt	1%	nt
CC(NC(=O)Cc1ccccc1F)c1ccc(F)cc1 (stereo unspecified)	1%	-1%	1%	-2%	2%	24µM*
